# Laboratory results: PubChem BioAssay
# Active and inactive are the calls of the source.
# What was measured:
# [1] = compound effects on lung adenocarcinoma cell viability – A549, calcein-AM fluorescence, 48 h, basal, profiling panel (AID 1162); conditions: higher = more signal
# [2] = compound effects on differentiated 3T3-L1 adipocyte viability – cell-based, 3T3-L1 adipocytes, calcein-AM fluorescence, 48 h, basal, profiling panel (AID 1163); conditions: 3T3-L1 adipocytes viability, higher = more signal
# [3] = compound effects on hepatocellular carcinoma cell viability – HepG2, calcein-AM fluorescence, 48 h, basal, profiling panel (AID 1164); conditions: higher = more signal
# [4] = compound effects on multiple myeloma cell viability – MM1S, calcein-AM fluorescence, 48 h, basal, profiling panel (AID 1165); conditions: higher = more signal
# [5] = calcein-AM signal in unstimulated myeloma cells – cell-based, calcein-AM fluorescence, 48 h, PK04 Diversity Set, profiling panel (AID 1166); conditions: RPMI8226 myeloma viability, higher = more signal;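 further: cells grown under basal conditions without added stimulus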
# [6] = JC-1 mitochondrial signal, unstimulated HepG2 cells – cell-based, JC-1 fluorescence, 24 h, 100 nL compound, profiling panel (AID 1167); conditions: HepG2 mitochondrial potential, higher = more signal
# [7] = JC-1 mitochondrial signal, unstimulated adipocytes – cell-based, JC-1 fluorescence, 3T3-L1 adipocytes, 24 h, 100 nL compound, profiling panel (AID 1168); conditions: JC-1 mitochondrial fluorescence, higher = more signal, called active from +8 up or from −8 down
# [8] = JC-1 mitochondrial signal, unstimulated myeloma cells – cell-based, JC-1 fluorescence, RPMI8226, 24 h, 100 nL compound, profiling panel (AID 1169); conditions: JC-1 mitochondrial potential fluorescence, higher = more signal
# [9] = JC-1 mitochondrial signal, unstimulated MM1S myeloma – cell-based, JC-1 fluorescence, 24 h, 100 nL compound, profiling panel (AID 1170); conditions: MM1S mitochondrial potential, higher = more signal
# [10] = resazurin metabolic signal in A549 cells – cell-based, resazurin fluorescence, 24 h, PK04 Diversity Set, profiling panel (AID 1171); conditions: A549 viability, higher = more signal, called active from +8 up or from −8 down
# Further: test concentration not given here.
SMILES,z-score [1],z-score [2],z-score [3],z-score [4],z-score [5],z-score [6],z-score [7],z-score [8],z-score [9],z-score [10]
C=CC[C@]1(C(=O)N2CCOCC2)N=C(c2ccc(OCCCO)cc2)O[C@H]1c1ccccc1,-0.211,0.117,-0.539,-1.11,-2.07,-0.0158,-0.0689 (inactive),-0.326,-0.577,1.39 (inactive)
CCOC(=O)C1=CC[C@@H](c2ccccc2Cl)N(S(=O)(=O)c2ccc(C)cc2)C1,-0.378,-0.529,0.15,-1.63,-1.51,4.34,-0.0958 (inactive),-0.329,-1.99,-0.561 (inactive)
COc1ccc(CCN2C(=O)[C@@]3(Cc4ccccc42)c2ccccc2C(=O)N(Cc2ccccc2Cl)[C@H]3c2ccc(CO)cc2)cc1,0.517,-0.0827,0.589,0.23,-0.441,0.308,-0.106 (inactive),-0.316,0.256,-0.343 (inactive)
CCC[C@@H]1C=C(C(=O)O)[C@H](c2ccc(C)cc2)N1S(=O)(=O)c1ccc(C)cc1,-0.85,0.216,-0.522,-0.0213,0.101,-0.584,-0.119 (inactive),-0.131,-0.166,-0.112 (inactive)
COCCOC(=O)N1C(=O)[C@@]2(c3ccccc31)[C@H](c1ccc(O)cc1)N1[C@H](c3ccccc3)[C@H](c3ccccc3)OC(=O)[C@H]1[C@@H]2C(=O)N1CCc2cc(OC)c(OC)cc2C1,0.823,0.748,2.31,0.448,-0.368,0.893,2.9 (inactive),0.228,0.296,-0.275 (inactive)
[N-]=[N+]=NCc1ccccc1[C@@H]1OC(c2ccc(OCCCO)cc2)=N[C@]1(Cc1ccccc1)C(=O)N1CCCCC1,0.251,0.445,0.525,-0.604,-3.3,-0.227,0.467 (inactive),-1.23,-0.354,0.583 (inactive)
C=CCC(OC(C)=O)[C@@H]1[C@@H](N(Cc2ccc(-c3ccccc3)cc2)C(=O)Cc2ccc(OC)cc2)c2cc(OCCCO)ccc2N1C(=O)c1ccc2ccccc2n1 (stereo not given in full),-0.072,0.273,0.978,0.0474,-0.295,2.56,-0.269 (inactive),0.651,0.789,0.902 (inactive)
COC(=O)C(CC#Cc1ccc2c(c1)[C@]1(C(=O)N2)[C@H](C(=O)NC[C@H](O)c2ccccc2)[C@H]2C(=O)O[C@H](c3ccccc3)[C@H](c3ccccc3)N2[C@@H]1c1ccc(OCCO)cc1)C(=O)OC,1.07,0.55,0.0255,-1.17,0.0736,-1.06,1.04 (inactive),-0.94,-1.15,0.199 (inactive)
C=CCC(OC(C)=O)[C@@H]1[C@@H](N(Cc2cc3ccccc3o2)C(=O)c2ccc(C)cc2)c2cc(OCCCO)ccc2N1C(=O)c1ccc2ccccc2c1 (stereo not given in full),1.37,0.595,1.89,1.14,0.671,2.27,-0.409 (inactive),0.33,0.748,1.43 (inactive)
COC(=O)[C@@]1(Cc2ccc(F)cc2)[C@H]2c3cc(C(=O)N(C)C)n(CCc4ccccn4)c3C[C@H]2CN1C(=O)c1ccccc1,-0.619,0.698,-1.39,0.0635,-0.722,-0.0662,-0.539 (inactive),-0.153,0.95,0.429 (inactive)
C=C(COC)C(=O)CC[C@@H](OC(=O)c1cccnc1)c1ccc(CO)o1,0.408,-0.615,0.0726,-0.193,-0.205,-0.178,-0.294 (inactive),0.0598,0.627,0.709 (inactive)
